Screens deposited in PubChem BioAssay by The Scripps Research Institute Molecular Screening Center.
Shown are actives, neighbours in structure and some others; about 4.1% of the full set was active somewhere.
ssDAF-12 act: S. stercoralis DAF-12 nuclear receptor activators, primary screen, cell-based, luminescence, HEK293, GRIP1 co-expression, lit1-tk-luc | Nuclear hormone receptor DAF-12 (Strongyloides stercoralis) | HEK293 ssDAF-12/GRIP1 lit1-tk-luc reporter; % of 3 µM dafachronic acid response | activation, % at 6.8 µM | 370,000 compounds, 1% hits;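 active = activation above the mean over all tested compounds plus 3 SD, cut at about 0.9% in these data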;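 also: 0% = DMSO-only wells and 100% = 3 µM delta7-dafachronic acid wells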
DAX1 inh-1: DAX1 (NR0B1) inhibitors on StAR promoter, primary screen, cell-based, luminescence, SF-1 (NR5A1), full-length DAX-1 | inhibition, % at 6.8 µM | 370,000 compounds, 1.1% hits | HEK293T StAR-luciferase reporter, SF-1/DAX-1 repression relief;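 active = inhibition above the mean over all tested compounds plus 3 SD, cut at about 3.6% in these data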;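 also: 0% = DAX-1 cells with DMSO and 100% = cells lacking DAX-1 with DMSO; higher inhibition means more luminescence from relief of DAX-1 repression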
DAX1 inh-2: DAX1 (NR0B1) inhibitors, primary screen, cell-based, HEK293, Gal4-DAX1, luciferase luminescence; HEK293 Gal4-DAX1 luciferase reporter; inhibition, % at 6.75 µM; 340,000 compounds, 0.99% hits;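 active = inhibition above the mean over all tested compounds plus 3 SD, cut at about 4.2% in these data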;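 also: 0% = DAX1-transfected cells with DMSO and 100% = empty-vector control cells with DMSO; inhibition shows as a rise in luminescence from relieved DAX1 repression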
Target sequence (P51843 207-470 limits assumed): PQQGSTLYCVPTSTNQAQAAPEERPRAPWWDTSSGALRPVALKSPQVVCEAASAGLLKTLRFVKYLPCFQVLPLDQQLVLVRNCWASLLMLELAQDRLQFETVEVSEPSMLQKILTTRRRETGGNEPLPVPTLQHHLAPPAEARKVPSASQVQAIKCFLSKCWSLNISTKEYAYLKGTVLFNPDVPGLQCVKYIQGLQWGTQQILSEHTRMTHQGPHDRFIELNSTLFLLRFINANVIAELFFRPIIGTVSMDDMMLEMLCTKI
hgDAF-12 ag: H. glycines DAF-12 receptor agonists, primary screen, cell-based, luminescence, HEK293, GAL4 fusion, UAS-luciferase; Nuclear hormone receptor DAF-12 (Heterodera glycines), GAL4 fusion; HEK293 GAL4-hgDAF12 UAS-luciferase reporter, agonist luminescence; normalized to butyrate control; activation, % at 6.8 µM; 370,000 compounds, 1.8% hits; AID 687014, 2013;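 active = activation above a cutoff set at the mean of all screened compounds plus 3 SD, cut at about 10% in these data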;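 also: 0% = DMSO wells and 100% = sodium butyrate wells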
hcDAF12 agonist: H. contortus DAF-12 nuclear receptor activators, primary screen, cell-based, luminescence, HEK293, lit1-tk-luc reporter. activation, % at 6.8 µM. 370,000 compounds, 1.4% hits. HEK293 hcDAF-12 lit1-tk-luc reporter; 0% DMSO, 100% Δ7-dafachronic acid. AID 652067, 2013;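 active = activation above the mean of all tested compounds plus 3 SD, cut at about 5.5% in these data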;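 also: 100% = response to 3 µM Δ7-dafachronic acid high control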
The depositor's hits bear a star; nt = not tested or not shown.

SMILES | ssDAF-12 act | DAX1 inh-1 | DAX1 inh-2 | hgDAF-12 ag | hcDAF12 agonist
Cc1cc(Cl)ccc1OCCn1cncn1 | 0 | 0 | 0 | 4 | 6.0*
C[C@H]1[C@H](C)CC[C@]2(C(=O)O)CC[C@]3(C)C(=CC[C@@H]4[C@@]5(C)CC[C@H](O)C(C)(C)[C@@H]5CC[C@]43C)[C@H]12 | -1 | 0 | 0 | 0 | 2
COc1ccc2c(c1)CCCN2C(=O)C1CCCN(S(=O)(=O)c2ccc(Cl)s2)C1 (stereo not drawn) | 0 | -1 | nt | -1 | -1
COc1ccc(C)cc1Nc1nc(N)c2ccccc2n1 | -1 | 0 | -3 | 3 | 0
Cc1ccc(NC(=O)Nc2cnccn2)cc1 | 0 | 4.3* | 2 | 8 | 0
CN(C)C(=O)c1cccc(-c2cnc3c(NC=O)cc(-c4ccccc4Cl)cn23)c1 | -1 | 3 | nt | 12* | -2
O=C(N/N=C/c1ccncc1)c1sc2ccccc2c1Cl | -2 | 3.9* | 0 | 2 | 2
O=C(NC1=NCCS1)c1ccc(Cl)cc1 | 0 | 2 | 1 | 9 | 5.7*
CCCOc1ccc(C2c3c(oc4cc(C)c(C)cc4c3=O)C(=O)N2CCCN(C)C)cc1 (stereo not drawn) | -1 | 1 | 6.7* | 4 | 0
COc1cc([N+](=O)[O-])ccc1NC(=S)Nc1cccc(C(=O)O)c1 | -1 | 1 | 1 | 5 | 7.0*
O=C(CC(=O)c1ccccc1)c1ccccc1 | -1 | 3.6* | 2 | 11* | 1
COc1ccc2nc(N3C(=O)/C(=C/c4ccccc4)NC3=S)sc2c1 | -2 | 0 | -1 | 0 | 4
C=CCSc1nnc2nc3[nH]c4c(C)cccc4c3nn12 | 0.9* | 1 | 1 | 6 | 4
O=C(CC1SC(=Nc2ccccc2)N(CCO)C1=O)Nc1ccccc1 (stereo not drawn) | -1 | 0 | 1 | 2 | -1
CC(CCc1ccco1)NC(=O)CCc1nnc2ccc(NCc3ccc(Cl)cc3)nn12 (stereo not drawn) | -1 | 1 | 0 | 1 | 0
O=C(CCc1ccccc1)N[C@H]1[C@H](OCc2ccccc2)CCC[C@@]12C(=O)N(Cc1ccccc1)c1ccc(-c3ccccn3)cc12 | -1 | -1 | nt | 0 | 0
CCOc1cccc(=O)c2c(C)n(CC(=O)c3ccccc3)c(C)c12 | -2 | -1 | -1 | -2 | -2
Cc1nn(-c2ccccc2)cc1/C=N/O | -1 | 1 | 5.2* | 4 | -1
Cc1c(C)c2ccc(OCC(=O)N[C@@H](Cc3c[nH]c4ccccc34)C(=O)O)cc2oc1=O | 1 | 1 | 6.6* | 0 | 2
Cc1ccc(NC(=O)[C@@H]2CC(=O)O[C@@H]2c2ccccc2)cc1C | -2 | -1 | nt | 2 | 0
COc1cc(C=NN2CCN(C(c3ccccc3)c3ccccc3)CC2)cc(OC)c1OC(C)=O | -2 | 0 | nt | -1 | 1
COc1ccc(C(=O)NCC(=O)c2ccccc2)cc1 | 0 | 2 | 1 | 12* | 1
c1ccc(C[n+]2c(-c3ccccc3)csc2Nc2ccccc2)cc1 | 0 | 2 | 3 | 8 | 3
NS(=O)(=O)c1ccc(N=Nc2c(O)c(C(=O)O)cc3ccccc23)cc1 | -1 | -1 | 0 | -3 | 1
COC(=O)[C@H](CC(C)C)N(CCCc1cn(Cc2ccccc2)nn1)S(=O)(=O)c1ccccc1Br | -2 | -2 | nt | 2 | -2
Cc1ccc(NC(=O)c2cc(-c3ccc(F)cc3)on2)cc1C | -2 | 0 | 6.1* | 1 | -2
Cc1ccccc1-c1nnc(SCC(=O)Nc2cccnc2Cl)o1 | 0 | 8.3* | -2 | 7 | 5
O=C(/C=C/c1cccc(F)c1)OCC(=O)N1CCCc2ccccc21 | -1 | 2 | 0 | 2 | 1
COc1cc(NC(=O)c2ccccc2)c(OC)cc1Cl | 0 | 0 | 0 | 4 | 5.8*
O=C(NC(=S)Nc1ccc(O)cc1)C1CCCC1 | -1 | 0 | 1 | 4 | 3
